Sampled rows, rich in hits. Any-hit rate of the full collection: about 8.1%.
MCF10A rerep – induces DNA re-replication in MCF 10a normal breast cells; MCF 10A DNA re-replication, Hoechst nuclear intensity, 48 h; Potency, µM (series often up to 46.1 µM), inactives show at the top dose activity, positive = re-replication, hits mostly activators; 350,000 tested, 2.9% active; also: % of control where 0% means no effect; nearly all actives have a fitted effect of over 50% in size
ELG1 repair inh – ELG1-dependent DNA repair inhibition. HEK293T ELG1-luciferase reporter, luminescence, 16 h; DNA damage induced by 5-fluorouridine. 330,000 tested, 2.3% active. Potency, µM (top dose mostly 46.1 µM), without a hit: at the highest dose activity change, negative = inhibition, most hits filed as inhibitors; also: % is scaled to controls: 0 for no effect and ±100 for the full control effect; nearly all actives have a fitted effect of over 55% in size
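Reporter activity after DNA damage by 5-fluorouridine is monitored. Compound-treated cells incubate 16 hr at 37 °C, then ONE-Glo is added for 30 min before luminescence reading.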
KB-V1 MDR tox – KB-V1 MDR subline cytotoxicity. 400,000 tested, 3.4% active. Potency, µM (highest dose often 46.1 µM), most hits filed as cytotoxic. KB-V1 MDR cells viability, CellTiter-Glo, 72 h; also: % is scaled to controls: 0 for no effect and ±100 for the full control effect; nearly all actives have a fitted effect of over 60% in size
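Cytotoxicity toward P-gp-expressing KB-V1 cells was determined as loss of CellTiter-Glo luminescence after 72 h at 37 degrees C. Compounds were tested in quantitative HTS format across a concentration range, with curves fitted to normalized data.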
SW480 rerep – inducers of DNA re-replication in SW480 colon cancer cells. Potency, µM (highest dose often 46.1 µM), for the others: at the top dose re-replication activation, actives largely listed as activators. 340,000 tested, 1.8% active. SW480 DNA re-replication, Hoechst DNA content imaging, 48 h; also: % of control where 0% means no effect; nearly all actives have a fitted effect of over 55% in size
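Per well, 250 cells were exposed to pinned compound for 48 hr. Nuclear DNA was visualised with Hoechst (40 min, 37 C) and total object intensity recorded by fluorescence scanning.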
KB-3-1 cytotox – kills parental KB-3-1 adenocarcinoma cells. KB-3-1 viability, CellTiter-Glo ATP luminescence, 72 h. Potency, µM (series often up to 46.1 µM), hits mostly cytotoxic. 400,000 tested, 1.4% active; also: % is scaled to controls: 0 for no effect and ±100 for the full control effect; nearly all actives have a fitted effect of over 60% in size
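Viability of parental KB-3-1 cells, measured by CellTiter-Glo luminescence, followed a 72 h incubation at 37 °C with pinned compounds in phenol-red-free DMEM containing 10% FBS.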
Active calls of the source: *; i = inactive; ? = inconclusive; · = no result shown; [ ] = remark or other dose. Calls follow the shape of the dose curve; as a rule, active = well fitted curve in the direction sought with a large enough effect; inconclusive = small, poorly fitted or top-dose-only effect, or another doubt; inactive = no such curve, though single readings can be large; an effect the other way counts as inactive or inconclusive. Potency is read from the fitted curve at half-maximal effect.

SMILES | MCF10A rerep | ELG1 repair inh | KB-V1 MDR tox | SW480 rerep | KB-3-1 cytotox
O=C(Nc1ccc(S(=O)(=O)N2CCCC2)cc1)C1CC(=O)N(CCc2ccc(F)cc2)C1 (stereo unspecified) | 8% | -18% | i | 0% | i
Cc1ccc2[nH]cc(C(c3ccccc3)c3cccs3)c2c1 (stereo unspecified) | · | · | i | · | i
C=CCn1cc(C(=O)OC)c(=O)c2cc(S(=O)(=O)N3CCCCCC3)ccc21 | 0% | -10% | i | -29% | i
Cc1ccccc1OCCC(=O)Nc1ccccc1C(=O)N1CCCCC1 | 6% | -2% | 8.2µM* | -9% | i
COc1ccc(-c2noc(N3CCC(C(=O)N(C)c4ccccc4)CC3)n2)cc1 | 0% | -23% | i | 0% | i
CCc1cn(C2CC(O)C(CO)O2)c(=O)[nH]c1=O (stereo unspecified) | 25% | ? | i | -8% | 4.6µM*
O=C(NCc1ccco1)c1cccc2c1C(=O)c1ccc(/C=C/c3ccccc3)cc1S2(=O)=O | 9.2µM* | ? | i | ? | ?
O=C(N/N=C/c1ccc([N+](=O)[O-])o1)c1cn(-c2ccccc2)nc1-c1ccccc1 | 16µM* | ? | ? | 10% | i
Cc1c2c(nc3nc4ccccc4n13)CC(C)(C)CC2=O | 3% | 0% | 15µM* | -12% | i
Cc1cc(NC(=O)c2cc(-c3cccs3)nc3ccccc23)no1 | ? | ? | ? | 134% | 21µM*
O=Cc1ccc(OCc2cn(CC(=O)c3ccc(O)cc3)nn2)cc1 | 18% | · | i | -4% | i
CC1CC1C(=O)OCC(=O)Nc1ccc(S(=O)(=O)N2CCOCC2)cc1 (stereo unspecified) | -5% | 0% | i | 3% | i
C=CCNc1nc(-c2c(C)nc3ncccn23)cs1 | -3% | -2% | i | -6% | i
C1COCCNCCOCCOCCOCCN1 | -6% | 1% | i | 10µM* | i
CCC(=O)c1cc(Br)ccc1OCC(=O)N1CCN(S(=O)(=O)c2ccccc2)CC1 | 5% | · | i | 1% | i
O=C(/C=C/c1ccccc1)N1CCN(c2cccc(Cl)n2)CC1 | -1% | -15% | 18µM* | -2% | i
NC(=S)N/N=C1\CCOc2ccc(Cl)cc21 | 1% | 21µM* | ? | -35% | ?
N/C(=N\c1nc2c(c(=O)[nH]1)CCC2)Nc1cccc2ccccc12 | -8% | 9% | ? | 0% | 23µM*
COc1ccc(/C=N\NC(=O)c2ccccc2Br)cc1COc1ccc(F)cc1 | ? | 7% | · | ? | ·
COC(=O)c1c(NC(=O)c2ccoc2C)sc(C)c1C | -4% | 9% | ? | -12% | i
CCOCCCNC(=O)c1cn(C)c2ccc(S(=O)(=O)N3CCCCC3)cc2c1=O | 0% | -4% | i | -33% | ?
CCCCCCN1C[C@@H](n2cc(C3CC3)nn2)[C@H](O)C[C@@H]1c1ccccc1 | · | · | ? | · | i
CCOC(=O)c1c(C)nc2sc(C(=O)Nc3ccc(OC)cc3)c(N)c2c1-c1ccc(OC)cc1 | 3.5µM* | ? | 4.1µM* | ? | 5.8µM*
CC(NC(=O)c1ccc(CS(=O)(=O)c2ccc(Cl)cc2)o1)c1ccc2c(c1)OCCO2 (stereo unspecified) | ? | ? | 10µM* | -7% | i
CCOC(=O)c1ccc(NC(=O)c2cc(C)nc3ccccc23)cc1 | ? | 10% | i | -1% | i
SMILES | MCF10A rerep | ELG1 repair inh | KB-V1 MDR tox | SW480 rerep | KB-3-1 cytotox
CS(=O)(=O)N(CC(=O)NC1CCCC1)Cc1ccc(Cl)cc1 | 2% | 6% | 15µM* | -4% | i
Cc1cccc(CS(=O)(=O)Cc2ccc(C(=O)NC3CCCC3)o2)c1 | 25% | 2% | i | -2% | i
O=C(NCc1ccco1)/C(=C/c1ccc(C(F)(F)F)cc1)c1nc2ccccc2[nH]1 | 21µM* | ? | i | 21µM* | ?
O=C(CN(Cc1ccccc1Cl)C(=O)c1ccc(CN2CCOCC2)o1)NCc1ccccc1 | 9% | ? | 12µM* | 7% | i
COC(=O)N/N=C/c1ccc(-c2cc(Cl)cc(Cl)c2)o1 | 4% | 7% | ? | -1% | ?
COC(=O)COc1ccc(Cl)cc1C1Nc2ccccc2C(=O)N1c1ccc(OC)cc1 (stereo unspecified) | 4% | ? | i | 7% | i
CCOC(=O)N1CCC(n2c(SCC(=O)NCCC3=CCCCC3)nc3ccccc3c2=O)CC1 | 26µM* | ? | 8.2µM* | ? | ?
CCN(CC)S(=O)(=O)c1cc(NC(=O)C(C)OC(=O)c2[nH]c(C)c(C(C)=O)c2C)ccc1C (stereo unspecified) | ? | 10µM* | 21µM* | 4% | ?
COc1ccc(Cl)cc1NC(=O)NCC1CCN(Cc2cc(C)ccc2C)CC1 | 20% | ? | 23µM* | 19% | ?
O=[N+]([O-])c1ccc(N2CCN(S(=O)(=O)c3ccccc3)CC2)c2cccnc12 | 5%[9.22 µM] | ? | 8.2µM* | 4% | i
CCCCc1c(-c2ccccc2OC)ncn1CCc1cccc(OC)c1 | · | · | 12µM* | · | ?
COc1ccc(-c2nc(CSCC(=O)NC3CCCC3)c(C)o2)cc1OC | -4% | 15µM* | ? | -13% | i
O=C(N/N=C/c1coc2ccc(Cl)cc2c1=O)c1ccc(O)cc1 | -2% | ? | ? | -14% | i
CN(NC(=O)c1ccc(Cl)cc1)c1nc(-c2ccccc2)nnc1C(F)(F)F | ? | ? | 15µM* | -2% | ?
CCOC(=O)C1=C(C)Nc2sc(C(=O)c3ccc(C)cc3)c(N)c2C1c1ccc(C(=O)OC)cc1 (stereo unspecified) | 3.7µM* | ? | i | 18µM* | i
CC(=O)Nc1cccc(-c2ccnc3c2CC(C)(C(=O)NCc2ccc(F)c(F)c2)O3)c1 (stereo unspecified) | · | · | ? | · | 15µM*
O=C1CN(C(=O)c2ccc(S(=O)(=O)N3CCCC3)cc2)C(c2ccc(F)cc2)c2cc(Br)ccc2N1 (stereo unspecified) | · | · | i | · | i
CCOc1cc(OCC)cc(C(=O)N2CCC[C@H]2C(=O)N2CCC[C@H]2C(=O)N[C@@H](C)c2ccccc2)c1 | · | · | i | · | i
COC(=O)[C@@]1(Cc2ccc(F)cc2)[C@H]2c3cc(C(=O)N(C)C)n(CCF)c3C[C@H]2CN1C(=O)c1ccccc1 | · | · | ? | · | i
COc1ccc(NS(=O)(=O)c2ccc(N3CCOCC3)c(N)c2)cc1 | -1% | ? | 18µM* | -7% | ?
Cc1cc2c(cc1C)-c1nnnn1C(N1CCCC1)C(=O)N2 (stereo unspecified) | · | · | i | · | i
Clc1ccc(-c2nc3ccncc3[nH]2)cc1 | 2% | ? | 18µM* | -13% | ?
CCCN1CCc2c(sc(NC(=O)c3ccc(S(=O)(=O)N(C)c4ccccc4)cc3)c2C(=O)NC)C1 | ? | 23µM* | ? | ? | i

Compound activity as filed in PubChem.
